# Compounds with a hit are over-represented: about 8.2% of the library has one in this group of screens.
# KB-3-1 cytotox: qHTS assay for MDR1-selective chemotherapeutics: Primary screen using the parental adenocarcinoma cell KB-3-1. KB-3-1 viability, CellTiter-Glo ATP luminescence, 72 h. Potency, µM (top dose mostly 46.1 µM), hits mostly cytotoxic. hit rate 1.4% among 400,000; also: % is scaled to controls: 0 for no effect and ±100 for the full control effect; nearly all actives have a fitted effect of over 60% in size
#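 Cytotoxicity measured as CellTiter-Glo luminescence after 72 h at 37 C. Compound titrations were pinned onto drug-naive KB-3-1 parental adenocarcinoma cells grown in DMEM with 10% FBS, and normalized data fitted to concentration-response curves.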
# KB-V1 MDR tox: qHTS assay for MDR1-selective chemotherapeutics: Primary screen using the drug-selected MDR subline cells KB-V1; KB-V1 MDR cells viability, CellTiter-Glo, 72 h; Potency, µM (highest dose often 46.1 µM), most hits filed as cytotoxic; hit rate 3.4% among 400,000; AID 1347076, 2019; also: % is scaled to controls: 0 for no effect and ±100 for the full control effect; nearly all actives have a fitted effect of over 60% in size
#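 Cytotoxicity via CellTiter-Glo luminescence after 72 h compound exposure at 37 degrees C. Cells: drug-selected KB-V1 line, DMEM phenol-red free plus 10% FBS. Compounds tested at multiple concentrations; normalized data fitted to concentration-effect curves.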
# SW480 rereplic: A quantitative high throughput screen for small molecules that induce DNA re-replication in SW480 colon adenocarcinoma cells; AID 624297, 2012; Potency, µM (highest dose often 46.1 µM), for inactives: at the highest dose re-replication activation, actives largely listed as activators; hit rate 1.8% among 340,000; SW480 DNA re-replication, Hoechst DNA content imaging, 48 h; also: % of control where 0% means no effect; nearly all actives have a fitted effect of over 55% in size
#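 250 cells/well; 23 nL cpd via pin tool; 48 hr, 37 C, 5% CO2; Hoechst 40 min; imager read of total nuclear intensity, ex 405/em 500-530 nm.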
# MCF10A rereplic: A quantitative high throughput screen for small molecules that induce DNA re-replication in MCF 10a normal breast cells; MCF 10A DNA re-replication, Hoechst nuclear intensity, 48 h; Potency, µM (series often up to 46.1 µM), without a hit: at the top dose activity, positive = re-replication, most hits filed as activators; hit rate 2.9% among 350,000; also: % of control where 0% means no effect; nearly all actives have a fitted effect of over 50% in size
# ELG1 DNA repair: qHTS screen for small molecules that inhibit ELG1-dependent DNA repair in human embryonic kidney (HEK293T) cells expressing luciferase-tagged ELG1; HEK293T ELG1-luciferase reporter, luminescence, 16 h; DNA damage induced by 5-fluorouridine; Potency, µM (series often up to 46.1 µM), inactives show top-dose activity change, negative = inhibition, usual class: inhibitors; hit rate 2.3% among 330,000; also: % is scaled to controls: 0 for no effect and ±100 for the full control effect; nearly all actives have a fitted effect of over 55% in size
#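 Luminescence from the luciferase reporter, measured 30 min after ONE-Glo reagent at room temperature, was the read-out. Beforehand, 2,000 cells per well were exposed for 16 hr at 37 °C to 5-fluorouridine together with compound or vehicle.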
# The depositor's hits bear a star; i = inactive; ? = inconclusive; . = no result given; ! = not confirmed by another sample; [ ] = dose if it differs, or a comment. Calls follow the shape of the dose curve; as a rule, active = well fitted curve in the direction sought with a large enough effect; inconclusive = small, poorly fitted or top-dose-only effect, or another doubt; inactive = no such curve, though single readings can be large; an effect the other way counts as inactive or inconclusive. Potency is read from the fitted curve at half-maximal effect.
SMILES,KB-3-1 cytotox,KB-V1 MDR tox,SW480 rereplic,MCF10A rereplic,ELG1 DNA repair
O=C(c1cc(COc2ccc(F)cc2Cl)on1)N1CCN(c2cnccn2)CC1,i,i,-4.0%,-0.2%,-5.5%
CCOC(=O)Cn1c(-c2cccnc2)nc(-c2ccccc2)c1-c1ccccc1,i,i,-9.1%,8.8%,-22.0%
COC(=O)C1=C(C)NC(C)=C(C(=O)OCC(C)C)C1c1ccccc1[N+](=O)[O-] (centres undefined),i,3.66µM*,?,26.6µM*,.
CCc1nc2cccnc2n1-c1ccc(CC(=O)Nc2ccccc2Cl)cc1,i,i,.,.,.
COc1ccc(C(=O)/C=C/C(=O)N(Cc2ccccc2)C(C(=O)NC2CCCCC2)c2ccncc2)c(O)c1 (centres undefined),i,0.92µM*,19.3%,1.5%,?
CC1CC1c1ccc(/C=C(\C#N)C(=O)Nc2ccc(Cl)cc2Cl)o1 (centres undefined),i,?,.,16.4µM*,23.2%
O=C(Nc1ccc(Br)cn1)c1cccc2ccccc12,i,1.03µM*,3.26µM*,4.11µM*,.
CCC1CCCCN1S(=O)(=O)c1ccc(NC(=O)c2cccs2)cc1 (centres undefined),i,i,5.6%,?,20.6µM*
COc1cccc(CNCc2ccc(OC)cc2OC)c1,i,i,0.0%,7.7%,-5.9%
O=C(O)Cn1c(C(=O)Nc2nc(-c3ccccc3Cl)cs2)cc2ccccc21,.,.,-2.9%,?,.
Cc1cccnc1NC(=O)c1ccc([N+](=O)[O-])o1,i,i,?,0.2%,9.0%
O=C(O)c1ccc(COc2ccccc2[N+](=O)[O-])o1,i,i,-12.2%,-9.1%,?
Cc1cc(C)c2nc(Nc3nc(-c4ccccc4)cc(=O)[nH]3)nc(C)c2c1,i,?,4.6%,?,?
CC(=O)c1ccccc1NC(=O)CCCNC(=O)c1ccc(Cl)cc1,i,i,-21.8%,-13.9%,-0.9%
Cc1ccc(C)c(N2CCN(C(=O)c3cc4c(C)nc5ccccc5c4o3)CC2)c1,i,i,-8.6%,20.6µM*,?
Cc1cc(C(=O)CSc2nc3ccc(Cl)cc3[nH]2)c(C)n1Cc1ccco1,i,20.6µM*,-5.5%,?,.
CCC(C)NC(=O)Cn1c(=O)n(-c2ccc(C)c(C)c2)c(=O)c2c3c(sc21)CCCCC3 (centres undefined),i,?,.,.,.
CCOC(=O)N1CCN(C(=O)c2cc3sccc3n2C)CC1,i,13µM*,-5.0%,1.3%,10.2%
O=C1CC(/C=C/c2ccncc2)=Nc2ccccc2N1,?,?,16.4µM*,?,18.3µM*
CCOc1ccc(S(=O)(=O)N(C)c2ccc(OCC(=O)Nc3nc4ccccc4s3)cc2)cc1,?,?,1.8%,?,?
CCc1ccc2c(c1)c1nnc(NN)nc1n2CC,?,?,?,-6.4%,16.4µM*
COc1ccc(C(=O)N/N=C/C(=O)c2ccccc2)cc1,i,i,4.8%,14.5%,?
COC(=O)[C@@]1(Cc2ccc(F)cc2)[C@H]2c3cc(C(=O)N4CCCC4)n(Cc4ccc(C(F)(F)F)nc4)c3C[C@H]2CN1C(=O)c1ccccc1,?,i,16.4µM*,86.9%,?
OCCN1CCN(c2ncnc3c2ncn3[C@H]2CN(Cc3cccnc3)C[C@@H](CO)O2)CC1,i,i,.,.,.
c1ccc2c(c1)oc1c(NCC3CCCO3)ncnc12 (centres undefined),i,16.4µM*,-5.2%,-1.4%,?
SMILES,KB-3-1 cytotox,KB-V1 MDR tox,SW480 rereplic,MCF10A rereplic,ELG1 DNA repair
O=C(CSc1nnc(COc2ccc(F)cc2)o1)N1c2ccccc2CCc2ccccc21,i,6.51µM*,14.4%,?,?
OC(c1ccc2ccccc2c1)c1ncc(-c2ccc(C(F)(F)F)cc2)[nH]1 (centres undefined),i,?,.,.,.
COc1ccc([C@H]2C[C@@H](n3cc(-c4ccc(F)cc4)nn3)[C@H](O)CN2CC2CCCCC2)cc1,?,20.6µM*,.,.,.
OCCCNc1nc(-c2ccccc2)nc2c1oc1ccccc12,i,?,-12.5%,7.9%,23.1µM*
CCc1ccc(C(=O)OCC(=O)c2c(N)n(CC(C)C)c(=O)n(C)c2=O)cc1,?,i,-0.1%,8.1%,8.2µM*
CC(C)(C)OC(=O)NCCCC[C@H](NC(=O)c1nc[nH]c1C(=O)N1CCN(c2ccccc2)CC1)C(=O)OC(C)(C)C,i,i,68.3%[9.22 µM],11.5%,20.6µM*
Cc1c(P(=S)(c2ccccc2)c2ccccc2)[n+]2ccccc2n1CCc1ccccc1,13µM*,i,.,.,.
COc1ccc(OCCN2CCN(S(=O)(=O)c3ccccc3C#N)CC2)cc1,?,?,3.6%,25.2%,-15.4%
O=C(Nc1nccs1)c1cccc(NC(=O)c2ccco2)c1,i,i,0.4%,13.0%,23.1µM*
COc1cccc(CNC(=O)[C@@H]2CCCN2C(=O)OC(C)(C)C)c1,i,?,.,.,.
COc1cc2nc(NCc3ccccc3)n3nc(-c4ccccc4)nc3c2cc1OC,i,i,.,.,.
COc1ccc(NC(=O)N(Cc2cc3cc(OC)c(OC)cc3[nH]c2=O)CC2CCCO2)cc1 (centres undefined),i,i,-3.0%,-5.9%,?
CCc1ccc(CNC(=O)c2ccc(OC3CCN(C(C)=O)CC3)c(OC)c2)nc1,.,.,-5.9%,-1.2%,-17.0%
COc1ccc(N(CC(=O)NCC2CCCO2)S(=O)(=O)c2ccc(C)cc2)cc1OC (centres undefined),i,20.6µM*,20.1%,5.4%,-2.7%
COC(=O)[C@@]1(Cc2ccc(F)cc2)[C@H]2c3cc(C(=O)N4CCCC4)n(Cc4ccc(S(C)(=O)=O)cc4)c3C[C@H]2CN1C(=O)c1ccccc1,i,?,.,.,.
COc1ccc(CCNc2nc(-c3sc(C)nc3C)cs2)cc1OC,?,i,19.5%,?,18.4µM*
O=C(Nc1cc(Cl)cc(Cl)c1)C(c1ccccc1)N1CCCCC1 (centres undefined),?,?,4.5%,-1.4%,-1.9%
Cc1ccc(NC(=O)C2CCCN(S(=O)(=O)c3cccc4nsnc34)C2)c(C)c1 (centres undefined),i,i,.,.,.
C[C@H]1CN([C@@H](C)CO)C(=O)Cc2cc(NC(=O)Cc3cn(C)c4ccccc34)ccc2O[C@@H]1CN(C)S(=O)(=O)c1cn(C)cn1,i,i,3.66µM*,-0.9%,7.6%
Cc1[nH]nc(N=CC2=C(O)CC(C)(C)CC2=O)c1-c1ccccc1,?,23.1µM*!,-4.4%,18.0%,13.1%
NC(=O)c1ccccc1NC(=O)/C=C/c1cccc(Cl)c1,i,i,-14.8%,12.3%,?
CC1Cc2ccccc2N1C(=O)CSc1nnc(-c2ccccc2Cl)o1 (centres undefined),i,i,.,.,.
